# Compound activity from PubChem BioAssay.
# The list is not random: actives were taken first. Their share in the collection is about 1.4%.
# SARS PLpro yeast – blocks SARS-CoV papain-like protease in a yeast assay. S. cerevisiae expressing SARS-CoV PLpro, growth rescue. Potency, µM (doses to about 32.9 µM), usual class: activators. hit rate 0.19% among 330,000. AID 485353; calls by dose curve; note: nearly all actives have a fitted effect of over 55% in size
# VACV Venus inh – inhibitors of vaccinia virus (Venus reporter) | Vaccinia virus Venus reporter expression, fluorescence | Potency, µM (doses to about 36.5 µM), usual class: inhibitors | hit rate 0.46% among 330,000 | AID 720580; calls by dose curve; tested in A549 cells; note: nearly all actives have a fitted effect of over 30% in size
# AmpC inh detg – inhibitors of E. coli AmpC beta-lactamase with detergent; P00811; Potency, µM (highest dose often 114 µM), most hits filed as inhibitors; hit rate 0.041% among 370,000; AmpC hydrolysis of nitrocefin, absorbance 480 nm, 0.01% Triton; note: nearly all actives have a fitted effect of over 25% in size
# Target sequence (P00811 whole entry, looked up): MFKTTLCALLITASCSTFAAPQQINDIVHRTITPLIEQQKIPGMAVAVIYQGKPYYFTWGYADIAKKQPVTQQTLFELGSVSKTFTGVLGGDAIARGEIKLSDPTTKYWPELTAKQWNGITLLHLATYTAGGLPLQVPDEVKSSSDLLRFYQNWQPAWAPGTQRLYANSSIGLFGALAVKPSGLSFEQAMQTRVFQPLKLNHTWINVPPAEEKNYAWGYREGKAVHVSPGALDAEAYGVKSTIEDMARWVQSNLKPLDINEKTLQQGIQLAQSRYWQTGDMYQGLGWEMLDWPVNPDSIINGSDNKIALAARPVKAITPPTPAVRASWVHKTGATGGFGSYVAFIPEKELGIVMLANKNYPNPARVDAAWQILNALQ
#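 20 mM phosphate pH 7.0 + 0.01% (detergent screen) or 0.0001% Triton X-100; 5.3 nM AmpC reagent; cpd preinc 15 min RT; nitrocefin (800 uM stock) to start; A480 q20 s × 4 min; Activity was normalised to no-enzyme and no-compound control wells.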
# AMA1 RON2 block – AMA1-RON2 (P. falciparum) interaction inhibition | AlphaScreen AMA1-biotinylated RON2 peptide binding | Potency, µM (highest dose often 58.2 µM), actives largely listed as inhibitors | hit rate 0.2% among 360,000 | AID 720542; note: nearly all actives have a fitted effect of over 45% in size
#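 AMA1 (3D7) with his tag at 25 nM final met compounds first, then biotinylated RON2 peptide at 25 nM; detection used donor plus acceptor beads, 10 µg/mL apiece, read by AlphaScreen after 30 min at room temperature.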
# AmpC no deterg – blocks E. coli AmpC beta-lactamase in detergent-free assay; hit rate 0.52% among 330,000; Potency, µM (series often up to 57.1 µM), most hits filed as inhibitors; AmpC nitrocefin hydrolysis, absorbance 480 nm, 0.0001% Triton; P00811; note: nearly all actives have a fitted effect of over 20% in size
#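 AmpC (5.3 nM in the dispensed reagent) in 20 mM phosphate pH 7.0 with 0.01% (detergent screen) or 0.0001% Triton X-100 was preincubated with compounds for 15 min at room temperature. Nitrocefin was then added from an 800 uM solution, and hydrolysis was followed at 480 nm.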
# Vaccinia mCherry – inhibitors of vaccinia virus infection (mCherry reporter signal); Potency, µM (highest dose often 36.5 µM), usual class: inhibitors; hit rate 0.63% among 310,000; Vaccinia virus mCherry reporter infection, fluorescence; calls by dose curve; tested in A549 cells; note: nearly all actives have a fitted effect of over 35% in size
# A number is an active result; n = inactive; u = inconclusive; x = not tested or not shown; [ ] = dose if it differs, or a comment. Unless noted, calls come from the whole dose curve; as a rule, active = well fitted curve in the direction sought with a large enough effect; inconclusive = small, poorly fitted or top-dose-only effect, or another doubt; inactive = no such curve, though single readings can be large; an effect the other way counts as inactive or inconclusive.
SMILES,SARS PLpro yeast,VACV Venus inh,AmpC inh detg,AMA1 RON2 block,AmpC no deterg,Vaccinia mCherry
O=C(NCCN1Cc2ccccc2OC(c2ccsc2)C1)c1ccc2[nH]ccc2c1 (stereo not drawn),x,n,x,x,x,n
O=C1c2cccc(Cl)c2C(=O)c2c1cccc2N1CCCC1,x,n,x,6.3µM,x,n
CC[C@H](C)C1OC(=O)[C@@H](C)[C@@H](CC)NC(=O)[C@H](C)N(C)C(=O)C(C)(C)C(=O)C(C)NC(=O)[C@H](Cc2ccc(OC)cc2)N(C)C(=O)[C@H](C(C)C)N(C)C(=O)CNC(=O)[C@H](CC(C)C)N(C)C(=O)CNC1=O (stereo partly drawn),x,1µM,x,n,x,0.891µM
Cc1c(O)c(O)cc2c1CC=C1[C@]3(C)CC[C@]4(C)CC[C@@](C)(C(=O)O)CC4[C@]3(C)CC[C@]12C (stereo partly drawn),x,n,x,x,x,n
O=C(CCc1c[nH]c2ccccc12)NCc1ccc2c(c1)OCO2,n,n,n,n,n,n
Oc1ccc(C[C@H]2CNC(=S)N2CC2CCCN2C[C@H](Cc2ccc(O)cc2)N2C[C@H](Cc3ccc(O)cc3)N(CC3CCCCC3)C2=S)cc1 (stereo partly drawn),x,10µM,x,n,x,u
CCOC(=O)C1=C(C)NC2=C(C(=O)C(C(=O)OCC)C(c3ccco3)C2)C1c1ccccc1C (stereo not drawn),x,n,x,x,x,n
O=C(Nc1ccc(N2CCOCC2)cc1)c1ccc([N+](=O)[O-])o1,n,u,u,n,n,11µM
S=c1[nH]c(-c2ccccc2)cn1/N=C/c1cccc2ccccc12,n,u,n,n,2.5µM,u
Oc1ccc(Nc2nc(-c3ccccc3)nc3ccccc23)cc1,n,u,n,n,18µM,u
Cn1c(=O)c(=O)n(C)c2cc(S(=O)(=O)CCC(=O)N3CCOCC3)ccc21,n,n,n,n,4µM,n
CC(C)(C)c1ccc(/C=N/Nc2ccc(C(=O)O)cc2)cc1,n,u,n,n[11.6 µM],n,u
C[C@H](NC(=O)c1ccco1)C(=O)Nc1nc(-c2ccccn2)cs1,x,n,x,n,x,n
Cc1ccccc1NC1=NCC(c2ccc([N+](=O)[O-])cc2)S1 (stereo not drawn),n,12.6µM,n,n,n,11.2µM
CCCOc1ccc(C(=O)C(CN2CCCC2)c2ccccc2)cc1 (stereo not drawn),n,10µM,n,n,n,u
O=C(CCC1N=C2c3ccccc3N=C(SCc3cccc(Cl)c3)N2C1=O)N1CCN(c2ccccc2)CC1 (stereo not drawn),x,u,n,x,x,8.9µM
CC1Oc2ccccc2C=C1/C=N/Nc1ccc(C(=O)O)cc1 (stereo not drawn),n,n,n,n,n,12.6µM
NCCCNc1nc(N)c([N+](=O)[O-])c(NC2CCCCC2)n1,n,3.2µM,n,n,n,u
C=Cc1ccc(C(=O)N2CCc3c(cnc(C)c3CNC(=O)c3ccc4c(c3)OCO4)C2)cc1,x,n,x,x,x,n
CC(=O)c1c(C)oc2c1C(=O)c1ccccc1C2=O,n,n,n,n,n,n
O=C1C(=O)c2cccnc2-c2ncccc21,x,14µM,x,n,x,6.3µM
CCCCC(=O)NC(c1cccc([N+](=O)[O-])c1)c1ccc2cccnc2c1O (stereo not drawn),x,x,x,n,x,x
CC(Sc1ccccc1)C(=O)Nc1ccccc1C(=O)N1CCOCC1 (stereo not drawn),n,n,n,n,0.282µM,x
O=C(Nc1ccc(Cl)cc1)C1CCCCN1S(=O)(=O)c1ccccc1 (stereo not drawn),n,10µM,x,n[11.6 µM],n,u
CCCCN(CC)CCCNC(=O)c1ccc2c(c1)N(Cc1ccc(C)cc1)C(=O)c1ccccc1S2,x,u,n,x,x,13µM
SMILES,SARS PLpro yeast,VACV Venus inh,AmpC inh detg,AMA1 RON2 block,AmpC no deterg,Vaccinia mCherry
COc1cc(=O)n2c(c1C(=O)NCc1nonc1C)CCN(Cc1c[nH]c3ccccc13)CC2,x,n,x,x,x,n
CC(NS(=O)(=O)c1ccc(Br)cc1)C(c1cccs1)N1CCN(C)CC1 (stereo not drawn),n,n,u,n,45µM,n
COc1cccc(CNc2ncnc3sc(C(=O)N4CCOCC4)c(C)c23)c1OC,x,n,x,x,x,n
Cc1cccc(NC(=O)c2cnc3sccn3c2=O)c1C,n,x,u,x,2.8µM,x
O=C(CSc1nc2ccc(NC(=O)c3ccccc3C(=O)O)cc2s1)Nc1ccc(F)c([N+](=O)[O-])c1,n,n,n,n,18µM,n
O=S1(=O)CCO[C@H]2CCCC[C@@H]2N1Cc1ccccc1,x,n,x,x,x,n
O=Cc1ccc(CS)cc1,x,n,x,x,x,n
COc1ccc2cc(CN(C(=O)c3cc(C)nn3C)C3CC3)c(-c3ccc(Cl)cc3)nc2c1,x,n,x,x,x,n
Cc1ccccc1-c1ccc(CN2CCc3nnc(CNC(=O)c4ccccn4)n3CC2)cc1,x,n,x,x,x,n
Oc1ccc(/C=N/n2cc(-c3ccccc3)[nH]c2=S)cc1,n,x,u,n,32µM,x
COc1ccc(S(=O)(=O)N(C)C[C@H]2Oc3c(NC(=O)Nc4ccc(C(F)(F)F)cc4)cccc3C(=O)N([C@H](C)CO)C[C@@H]2C)cc1,n,10µM,x,n,n,u
COc1ccc(N2CCN(c3oc(COc4ccc(Cl)cc4Cl)nc3C#N)CC2)cc1,n,n,u,25µM,n,x
CC(=O)N[C@@H](C)C(=O)NCC1Cc2cc(C)cc(-c3cnccn3)c2O1 (stereo partly drawn),x,n,x,x,x,n
Clc1ccccc1/C=N/N1CCN(Cc2ccccc2)CC1,n,x,u,n,n,x
C/C(CC(=O)Nc1ccc(Cl)c(C(F)(F)F)c1)=N\NC(N)=S,n,u,n,n,n,18µM
Cc1ccc2nc(SCC(=O)NCC3Cc4cccc(-c5nc(C)cnc5C)c4O3)[nH]c2c1 (stereo not drawn),x,n,x,x,x,n
O=C(Nc1cccnc1)c1c(F)c(F)c(F)c(F)c1F,n,n,n,n,n,n
CCOC(=O)N1CCC(NC(=O)C2CCCN(C(=O)c3cc4sccc4n3C)C2)CC1 (stereo not drawn),n,n,n,n,0.56µM,n
CCOc1ccc2[nH]c3c(N4CCc5ccccc5C4)ncnc3c2c1,n,u,n,u,n,3.5µM
Cc1nc2nc(NC(=O)c3ccc(C(C)(C)C)cc3)[nH]n2c(=O)c1C,x,n,n,x,x,n
Oc1ccc(-c2cn3ccccc3n2)cc1,n,x,n,n,n,x
COc1cc(OC)c(OC)cc1CN1CCCC(n2cc(C(=O)N3CCCCC3)nn2)C1 (stereo not drawn),x,n,x,x,x,n
Cc1ccc(C(C)C)c(OCc2ccc(C(=O)N/N=C/c3ccc(O)cc3O)cc2)c1,3.2µM,u,n,n,n,1.6µM
COc1cc(O)c(C(CCN2CCCC2)c2ccc3c(c2)OCO3)c(OC)c1 (stereo not drawn),n,n,n,n,n,u
Cc1ccc(NC(=O)Cn2c(=O)n(CCc3ccccc3)c(=O)c3c4c(sc32)CCCC4)c(C)c1,x,n,n,x,x,n
SMILES,SARS PLpro yeast,VACV Venus inh,AmpC inh detg,AMA1 RON2 block,AmpC no deterg,Vaccinia mCherry
OCCNc1nc(Cl)nc(NCc2ccco2)n1,n,x,n,n,n,x
Cc1cnc(C)c(-c2cccc3c2OC(CNC(=O)C[C@@H]2C[C@@H](C)NC(=S)N2)C3)n1 (stereo partly drawn),x,n,x,x,x,n
NCCc1ccc(OCc2ccccc2)c(OCc2ccccc2)c1,n,u,n,n,n,18µM
O=C(Nc1cccc(-c2csc(Nc3cccc(C(F)(F)F)c3)n2)c1)c1ccccc1,n,u,n,n,2µM,u
C=CC[C@@H](CC(=O)N(CCO)Cc1ccccc1)C(=O)N[C@@H](COC(=O)[C@H](CC=C)CC(=O)OC(C)(C)C)Cc1c[nH]c2ccccc12,n,11µM,x,n,n,u
Cc1ccc(N=C2C(=O)Nc3ccccc32)cc1,n,n,n,n,n,n
CCc1nc2nc(C)cc(Nc3cccc(C(F)(F)F)c3)n2n1,n,10µM,n,n,n,x
